# Screening data (PubChem BioAssay)
# HP1b chromo inh: HTS for Inhibitors of HP1-beta Chromodomain Interactions with Methylated Histone Tails; Chromobox protein homolog 1 (Homo sapiens), P83916; AlphaScreen HP1-beta / biotin-H3K9me3 peptide binding; Potency, µM (top dose mostly 114 µM), for the others: top-dose activity change, negative = inhibition, hits mostly inhibitors; hit rate 0.56% among 390,000; also: potency is read from the fitted curve at half-maximal effect; nearly all actives have a fitted effect of over 70% in size
#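 AlphaScreen: HP1-beta (50 nM) preformed 30 min with biotin-H3(1-18)K9me3 peptide (50 nM) in PBS pH 7.4, 0.01% Tween-20. Compound added for 30 min at RT, then streptavidin donor/nickel chelate acceptor beads (10 ug/mL) for 30 min.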
# JMJD2A Tudor: qHTS Assay for Inhibitors of JMJD2A-Tudor Domain. AlphaScreen JMJD2A-Tudor / H3K4me3 peptide binding. Potency, µM (highest dose often 114 µM), inactives show top-dose activity change, negative = inhibition, most hits filed as inhibitors. hit rate 4.4% among 390,000. AID 504339, 2011; also: potency is read from the fitted curve at half-maximal effect; % is scaled to controls: 0 for no effect and ±100 for the full control effect; nearly all actives have a fitted effect of over 50% in size
# Target sequence (O75164 whole entry, looked up, the tested form may be a part): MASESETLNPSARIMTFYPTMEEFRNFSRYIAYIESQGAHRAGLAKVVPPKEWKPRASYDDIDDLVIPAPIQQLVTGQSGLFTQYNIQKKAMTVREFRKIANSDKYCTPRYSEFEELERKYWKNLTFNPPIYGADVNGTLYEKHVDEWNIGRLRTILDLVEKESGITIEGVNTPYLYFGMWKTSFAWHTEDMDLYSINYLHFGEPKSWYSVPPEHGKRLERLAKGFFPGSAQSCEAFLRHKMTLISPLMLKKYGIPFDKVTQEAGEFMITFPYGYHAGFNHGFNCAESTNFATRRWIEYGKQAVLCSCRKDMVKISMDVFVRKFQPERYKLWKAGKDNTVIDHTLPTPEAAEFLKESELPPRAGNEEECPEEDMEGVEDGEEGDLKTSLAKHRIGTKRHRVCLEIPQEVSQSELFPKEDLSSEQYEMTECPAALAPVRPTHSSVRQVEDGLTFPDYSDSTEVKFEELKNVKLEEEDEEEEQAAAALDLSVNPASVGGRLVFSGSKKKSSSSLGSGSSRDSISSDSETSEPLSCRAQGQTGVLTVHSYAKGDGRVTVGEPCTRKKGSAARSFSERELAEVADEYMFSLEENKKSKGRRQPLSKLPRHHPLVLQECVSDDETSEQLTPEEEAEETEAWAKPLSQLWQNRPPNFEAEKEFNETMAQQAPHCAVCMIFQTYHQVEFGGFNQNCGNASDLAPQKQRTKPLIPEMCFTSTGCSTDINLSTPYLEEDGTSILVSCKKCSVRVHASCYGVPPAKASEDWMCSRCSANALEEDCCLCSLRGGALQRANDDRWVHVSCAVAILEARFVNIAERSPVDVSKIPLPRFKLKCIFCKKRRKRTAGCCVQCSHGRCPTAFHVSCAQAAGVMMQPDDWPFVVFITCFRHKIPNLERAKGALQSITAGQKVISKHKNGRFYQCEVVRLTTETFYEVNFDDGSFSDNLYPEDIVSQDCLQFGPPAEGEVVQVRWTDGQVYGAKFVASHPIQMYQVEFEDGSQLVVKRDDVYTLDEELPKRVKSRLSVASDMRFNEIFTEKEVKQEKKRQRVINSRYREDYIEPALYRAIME
# Six1-Eya2 inh: qHTS Assay for Inhibitors of the Six1/Eya2 Interaction. Homeobox protein SIX1 (Homo sapiens) + Protein phosphatase EYA2 (Homo sapiens), …. AlphaScreen GST-Six1/His-Eya2 binding, biochemical; hits give low values. activity change, % (test concentration not listed). hit rate 0.56% among 360,000. AID 651725, 2012; in the data active = activity change below about -65%; inconclusive = mostly about -30% to -63%; also: % is scaled to controls: 0 for no effect and ±100 for the full control effect
#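 AlphaScreen luminescence read after one hour at 37 °C in darkness. Pin-transferred compounds met GST-Six1 and His-Eya2 protein (5X stock 250 nM/500 nM) plus glutathione donor and Ni-chelate acceptor beads (5X, 50 ug/mL).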
# CtBP-E1A inh: qHTS Assay for Inhibitors of the CtBP/E1A Interaction. CtBP / adenovirus E1A interaction (AlphaScreen). AlphaScreen GST-E1A/His-CtBP binding, 1536-well; hits give low values. activity change, % (concentration not given with the values). hit rate 0.49% among 340,000. AID 651724, 2012; in the data active = activity change below about -65%; inconclusive = mostly about -30% to -63%; also: % is scaled to controls: 0 for no effect and ±100 for the full control effect
#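 GST-E1A and His-tagged CtBP (125 nM each as 5X stock) were preincubated with pin-transferred compound for 2 h at 37 °C in the dark, then glutathione donor and nickel acceptor beads were added for 1 h before AlphaScreen reading.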
# G9a block: qHTS Assay for Inhibitors of Histone Lysine Methyltransferase G9a; Histone-lysine N-methyltransferase EHMT2 (Homo sapiens), Q96KQ7; G9a H3K9 monomethylation, AlphaScreen, 2 h; Potency, µM (doses to about 102 µM), without a hit: at the highest dose activity, negative = inhibition, usual class: inhibitors; hit rate 8.8% among 350,000; also: potency is read from the fitted curve at half-maximal effect; % is scaled to controls: 0 for no effect and ±100 for the full control effect; nearly all actives have a fitted effect of over 75% in size
#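 Enzyme 20 nM + cpd, 15 min RT; add b-H3K9 pep 500 nM / SAM 20 uM; 2 h RT; anti-H3K9me1 Ab 0.5 ug/mL + SA donor / anti-rabbit acceptor beads 20 ug/mL each, 10 min; AlphaScreen read.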
# BAZ2B block: qHTS Assay for Inhibitors of BAZ2B. Bromodomain adjacent to zinc finger domain protein 2B (Homo sapiens), Q9UIF8. AlphaScreen BAZ2B-H3K14Ac peptide displacement. Potency, µM (top dose mostly 114 µM), without a hit: at the top dose activity change, negative = inhibition, usual class: inhibitors. hit rate 4.4% among 360,000; also: potency is read from the fitted curve at half-maximal effect; % is scaled to controls: 0 for no effect and ±100 for the full control effect; nearly all actives have a fitted effect of over 60% in size
#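 In this displacement format the biotinylated H3(5-23) peptide acetylated at Lys14 serves as ligand at 50 nM, with BAZ2B at 50 nM in PBS pH 7.4 containing 0.01% Tween-20. Donor and acceptor beads are 10 ug/mL final.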
# * hit, by the source's call; ? = inconclusive; nt = no result shown; ! = not confirmed by another sample; [ ] = dose if it differs, or a comment. A selection: hits, their analogues and other compounds. The true share with any hit is near 10%. Unless noted, calls follow the shape of the dose curve; as a rule, active = well fitted inhibition curve with a large enough effect; inconclusive = small, poorly fitted or top-dose-only effect; inactive = no such curve, though single readings can be large or run the other way.
SMILES,HP1b chromo inh,JMJD2A Tudor,Six1-Eya2 inh,CtBP-E1A inh,G9a block,BAZ2B block
CCN(CC)CCCNc1ccc2ncn3c4ccc(O)cc4c(=O)c1c23,-6%,-25%,?,1,nt,nt
OCc1c[nH]c2ccccc12,43%,-29%,-5,-12,13µM*!,-11%
O=C(NC(NC(=S)Nc1ccccc1C(=O)O)C(Cl)(Cl)Cl)c1cccc([N+](=O)[O-])c1 (stereo not given),-31%,79µM*,-10,-17,?,-6%
Cc1c(N2C(=O)/C(=C\c3ccc(N(C)C)cc3)N(C)C2=S)c(=O)n(-c2ccccc2)n1C,?,?,-20,-9,40µM*,45µM*
CCCCc1ncc(CN2CCN(Cc3ccc(C)cc3)C(CCO)C2)[nH]1 (stereo not given),16%,-15%,-2,nt,nt,0%
CCCC(c1nnnn1CCOC)N1CCN(c2nc3ccccc3s2)CC1 (stereo not given),-19%,13µM*,8,2,-19%,-1%
CN(C)S(=O)(=O)c1cccc(NC(=O)CSc2nc3ccccc3n2-c2ccccc2)c1,-1%,-25%,-9,-20,79µM*,-7%
COc1ccc(NC(=O)Nc2ccc3c(c2)C(=O)N([C@H](C)CO)C[C@H](C)[C@@H](CN(C)C(=O)Nc2ccccc2)O3)cc1,14%,-26%,?,-67*,nt,nt
Cn1cc([C@]2(O)C(=O)Nc3c(F)cccc32)c2ccccc21,nt,nt,-2,-1,nt,nt
Cn1c(O)c(N=NC(=S)Nc2ccccc2F)c2cc(S(=O)(=O)N3CCOCC3)ccc21,-4%,?,-20,-21,32µM*,4%
O=C(N1CCc2cc([S+](=O)([O-])N3CCN([S+](=O)([O-])c4c(F)cccc4F)CC3)ccc2C1)C(F)(F)F,nt,-18%,nt,nt,nt,nt
CCOC(=O)c1c(C)[nH]c(CCC(=O)NCc2cc(OC)c(OC)c(OC)c2)c1C,22%[57 µM],-13%,nt,nt,-1%[59 µM],0%
COc1cc2nc(C3CCC3)nc(N3CCN(c4ccccn4)CC3)c2cc1OC,-16%,?,0,-4,50µM*,50µM*
C#CCOCCOCCOCCNc1nc(N2CCN(C(=O)[C@H](CCC(=O)O)n3cc(C(N)CC(C)C)nn3)CC2)nc(N2CCN(C(=O)[C@H](CCC(=O)O)n3cc(C(N)[C@H](C)CC)nn3)CC2)n1 (stereo not given in full),27%,79µM*,2,nt,-133%[59 µM],50µM*
COc1ccc(N2CCN(Cc3cc(=O)oc4ccc(OC)cc34)CC2)cc1,6%,-28%,nt,nt,-8%[59 µM],-17%
CC(NC(=O)c1ccccc1SCC(=O)N1CCCC1)c1ccc(F)cc1 (stereo not given),17%,-12%,6,-1,52%,-16%
Nc1nc(-c2cccs2)cs1,11%,-24%,-5,2,79µM*,-38%
Cc1ccccc1NC(=O)Cn1c(=O)n(Cc2ccc3c(c2)OCO3)c(=O)c2oc3ccccc3c21,18%,-11%,nt,nt,-3%[59 µM],-4%
COc1ccc(C2C=C(c3ccccc3)Nc3nc(NC(C)=O)nn32)cc1 (stereo not given),27%,-10%,nt,nt,?,50µM*!
CCc1nc(Nc2ccccc2)c2oc3ccccc3c2n1,45%,2%,2,8,-23%[59 µM],-7%
COc1ccc(-c2ccc(/C=C3\C(=O)N(c4ccccc4)N=C3c3ccccc3)o2)c([N+](=O)[O-])c1,3.5µM*,?,-3,-3,7.1µM*,8.9µM*
CC(C)NC(=O)N(C)C[C@H]1OCCCC[C@@H](C)Oc2ccc(N(C)C)cc2C(=O)N([C@H](C)CO)C[C@@H]1C,nt,nt,-6,2,nt,nt
O=C(N/N=C/c1ccc(-c2ccccc2[N+](=O)[O-])o1)c1cccnc1,1%,-32%,?,?,-43%[12.7 µM],-3%
Cc1c(NC(=O)Nc2ccc(Cl)c(Cl)c2)sc(=S)n1C,-9%,?,-14,-7,nt,nt
CCOC(=O)/C(CCC[N+](C)(CC)CC)=N\O,?,?,8,1,11µM*,-32%
SMILES,HP1b chromo inh,JMJD2A Tudor,Six1-Eya2 inh,CtBP-E1A inh,G9a block,BAZ2B block
CCOC(=O)c1ccc(N2C(=O)c3n[nH]c(-c4ccco4)c3C2c2ccc(OCC)cc2)cc1 (stereo not given),-24%,?,nt,nt,-57%[59 µM],nt
O=C(CSc1nnc2c(n1)[nH]c1ccccc12)Nc1ccc(N2CCOCC2)cc1,0%,32µM*,-17,-28,nt,-31%
CC(=O)Nc1cccc(-c2csc(Nc3ncccn3)n2)c1,nt,nt,nt,nt,16µM*,-12%
Cc1cc(C)cc(-n2c(C)cc(C(=O)C(=O)Nc3ccccc3F)c2C)c1,8%,-25%,nt,nt,-23%[59 µM],-31%
C=CCn1c(=O)c(C(=O)NCCNCC)c(O)c2ccccc21,39%,-20%,4,2,?,?
S=C(NCCCN1CCOCC1)NCCCN1CCOCC1,?,7%[57.1 µM],8,4,8.9µM*,7%
N/C(=N\OC(=O)COc1ccc(Br)cc1)c1ccncc1,38%,-4%,3,17,-4%[59 µM],6%
CCOc1ccc(OCC(=O)Nc2c(C(=O)Nc3ccc(C)cc3)oc3ccccc23)cc1,28%,-2%,nt,nt,6%[59 µM],-6%
CS/C(=N\S(=O)(=O)c1ccc(N)cc1)NS(=O)(=O)c1cccs1,14%,89µM*,40,4,?,-2%
CC(C)n1cc(C(=O)NC2CC(C)(C)Cc3c2cnn3-c2ccccc2)cn1 (stereo not given),40%,1%,-3,1,-1%[59 µM],-2%
Cc1ccc(S(=O)(=O)NNC(=O)c2csnn2)cc1,19%,18µM*,6,12,?,-5%
COc1ccc(C(=O)/C=C/C(=O)N(CC(=O)NC2CCCCC2)Cc2cccs2)c(O)c1,14%,-13%,0,-2,16µM*,-25%
COc1ccc(C2C(C(C)=O)=C(O)C(=O)N2c2nc3ccccc3s2)cc1OC (stereo not given),41%,?,17,-3,50µM*,-29%
CCCCCCCCCCCCCCCC(=O)O,nt,nt,nt,nt,29%[59 µM],nt
O=S(=O)(Nc1nc2n(n1)C(c1ccccc1)C=C(c1ccc(Cl)cc1)N2)c1ccccc1 (stereo not given),55%,-5%,nt,nt,?,79µM*
Cc1ccc(CNC(=O)C2CCCN(c3ncnc4onc(-c5ccc(F)cc5)c34)C2)cc1 (stereo not given),26%,4%,nt,nt,-25%[59 µM],10%[57.1 µM]
C=CCn1c(NCc2ccco2)nc2ccccc21,38%,-4%,-2,10,-4%[59 µM],-30%
O=c1[nH]c(CN2CCCC2)nc2sc3c(c12)CCC3,8%,?,0,0,40µM*,?
